Screens deposited in PubChem BioAssay by several laboratories.
Only some compounds are listed: those with a hit (about 2.1% of all), similar ones and a draw of the others.
ROMK mod – modulators of human ROMK potassium channel; P48048; Tet-inducible ROMK, thallium flux fluorescence; actives lie on both sides; B-score at 10 µM; actives 2% (n = 130,000); AID 1918;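 active means signal ratio slope over the read window, or its plate-corrected B-score, at least 3 SD from the plate mean, either direction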;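 further: B-score of the F/F0 ratio slope over 7 to 12 s after thallium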
Target sequence (P48048 whole entry, looked up): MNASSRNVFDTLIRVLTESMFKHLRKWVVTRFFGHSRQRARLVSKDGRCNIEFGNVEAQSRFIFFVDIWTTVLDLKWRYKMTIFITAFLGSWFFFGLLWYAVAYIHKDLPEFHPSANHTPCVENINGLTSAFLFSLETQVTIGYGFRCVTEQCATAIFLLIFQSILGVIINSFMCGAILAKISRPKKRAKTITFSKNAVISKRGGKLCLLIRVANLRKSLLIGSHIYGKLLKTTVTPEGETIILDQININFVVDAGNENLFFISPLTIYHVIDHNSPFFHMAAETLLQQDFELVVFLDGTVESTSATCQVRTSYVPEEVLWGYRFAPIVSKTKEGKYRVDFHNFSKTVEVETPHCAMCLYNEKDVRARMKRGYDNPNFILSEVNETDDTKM
Calpain2 inh – blocks pig calpain II enzyme activity; purified calpain II, fluorogenic peptide substrate, 30 min; inhibition, % at 16 µM; actives 0.37% (n = 220,000); AID 1236;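 active means inhibition above about 50%, limit read from the data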
Efa HMGR inh – inhibitors of class II HMG-CoA reductase from Enterococcus faecalis; purified E. faecalis HMGR, NADPH absorbance 340 nm kinetic; inhibition, % at 10 µM; actives 0.41% (n = 190,000);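 active means inhibition above a set limit, the median over all tested compounds plus 3 SD, cut at about 9.5% in these data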;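 further: enzyme runs in reverse so mevalonate oxidation gives rising NADPH absorbance; 0% = complete reaction with DMSO and 100% = background rate lacking mevalonate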
Arbovirus anti – antivirals against arbovirus infection. actives 0.37% (n = 200,000). arbovirus infection cell-based antiviral screen. inhibition, % at 10 µM; in the data active means inhibition above about 30%
HSV replic up – HSV replication enhancement; HSV replication augmentation in cells, fold increase; maximum fold increase; actives 0.005% (n = 220,000); AID 1956; in the data active means maximum fold increase above about 1.5; tested in PC3 cells
The depositor's hits bear a star; i = inactive; x = no result given.

SMILES	ROMK mod	Calpain2 inh	Efa HMGR inh	Arbovirus anti	HSV replic up
Cn1c(N)c(C(=O)COC(=O)CCC2CCCC2)c(=O)n(C)c1=O	-0.249	79.7*	1.2	-0.8	i
O=C(CSc1nc2ccccc2c(=O)n1-c1ccccc1)N1CCc2ccccc21	x	68.2*	-7.5	-1.2	i
Cc1ccc(-c2nc(NCc3ccco3)c3ccccc3n2)cc1	x	60.6*	-0.2	-22.1	i
O=C(c1cc(COc2c(F)cccc2F)on1)N1CCC(c2ccccc2Cl)C1 (configuration not stated)	0.446	55.1*	-7.0	-0.5	i
N#CCCN/N=C(/Cc1nc2ccccc2[nH]1)c1ccc(Cl)cc1	-0.77	-168.5	9.9*	1.4	i
O=C(c1ccc(Cl)cc1Cl)N1CCC(c2nc3c(nnn3Cc3ccco3)c(=O)[nH]2)CC1	x	70.4*	-1.1	-25.3	i
CC1(C)Cc2c(C#N)c(NC3CCCCC3)nc(-c3ccco3)c2CO1	x	-36.5	-5.6	11.5	i
Cc1cccc2c(N=O)c(O)[nH]c12	x	12.7	x	x	i
O=C1CC(NC(=O)C(F)(F)F)=NN1c1ccccc1	0.36	-9.4	-1.9	-27.2	i
O=C(Nc1sc2c(c1C(=O)O)CCCC2)c1cccs1	0.108	7.7	-5.1	47.8*	i
COc1ccc([N+](=O)[O-])cc1NS(=O)(=O)c1ccc(Cl)c(C(=O)Nc2sc3c(c2C#N)CCCCC3)c1	0.238	7.3	-1.5	-27.9	i
CC1(c2ccc([N+](=O)[O-])cc2)CC(C)(C)N(C(=O)c2ccccc2)c2ccccc21 (configuration not stated)	-0.0077	24.8	-3.4	33.6*	i
O=C(O)c1cc(-c2ccccc2)n(-c2ccccc2C(=O)O)n1	x	-10.6	9.6*	6.8	i
O=C(C/C=N/OCc1ccc(F)cc1Cl)c1cnc(-c2ccccc2)s1	x	-15.0	11.1*	7.8	i
CC1=Nc2ccccc2/C1=C/c1c(N)n2c(S(=O)(=O)C(C)C)nsc2nc1=O	0.0937	-77.6	-6.9	39.4*	i
C=CCSc1nc2c(sc3nc(C)cc(C)c32)c(=O)[nH]1	x	-118.3	1.7	65.0*	i
Cc1ccc(NC(=O)C2CCCN2C(=O)OC(C)(C)C)cc1C (configuration not stated)	x	-10.8	x	x	i
O=C(O)CCCCCN1C(=O)C2CCCCC2C1=O (configuration not stated)	0.7	15.5	0.1	-3.6	i
O=C(Nc1nc2c(s1)CCCC2)c1ccc(Br)s1	x	9.6	-6.0	37.7*	i
O=S(=O)(C/C(=C/CO)S(=O)(=O)c1ccccc1)c1ccccc1	-8.17*	-29.6	-0.2	-44.5	i
O=S(=O)(c1ccc(Cl)nc1)N1CCN(c2ncccn2)CC1	x	2.4	x	x	i
O=C(Nc1ccc(Cl)cc1)c1cc2c(cc1O)[nH]c1ccccc12	x	-62.9	x	x	i
Cc1nc(-c2cccnc2)sc1C(=O)N/N=C/c1ccccc1Cl	1.43	-62.1	x	x	i
c1ccc(-c2nc(NCc3cccnc3)c3ccccc3n2)cc1	-0.161	20.4	3.6	3.6	i
CCOC(=O)CNC(=O)CN1C(=O)CC(c2ccccc2)S(=O)(=O)c2ccccc21 (configuration not stated)	1.1	-9.4	10.7*	3.0	i
SMILES	ROMK mod	Calpain2 inh	Efa HMGR inh	Arbovirus anti	HSV replic up
CC(C)c1ccc(/C=C/C2=NNC(=O)CC2)cc1	-0.328	92.0*	-2.3	-9.8	i
CCOc1ccccc1NC(=O)Cn1nnc(C(=O)NCc2ccco2)c1N	x	15.2	1.3	-11.6	x
O=S(=O)(Nc1ccc(-c2csc(-c3ccccc3)n2)cc1)c1ccc(F)cc1	x	55.5*	-3.3	-44.1	i
O=C(NNC(=O)c1cc2cc(OC(F)(F)F)ccc2[nH]1)c1cccc(C(F)(F)F)c1	x	-30.9	x	x	i
CCC(C)Sc1nc2c(c(=O)[nH]c(=O)n2C)n1CCc1ccccc1 (configuration not stated)	x	15.8	-9.2	7.2	i
CSc1nsc2nc(=O)c(/C=C3\C=Nc4ccccc43)c(N)n12	2.07*	-0.8	-8.4	38.0*	i
O=C(C1CCN(S(=O)(=O)c2cccc3nsnc23)CC1)N1CC=C(c2ccccc2)CC1	x	-177.5	1.1	5.4	x
O=C(O)c1cccc(-n2cccc2/C=C2/NC(=O)N(c3ccc(Cl)cc3)C2=O)c1	1.39	-3.2	10.1*	31.8*	i
O=C(NN1CCCCC1)c1cccc2ccccc12	1.25	-34.3	-2.3	-0.6	i
CC(=O)N1c2ccccc2C(C)(c2ccccc2)CC1(C)C (configuration not stated)	x	18.4	-6.3	-10.2	i
CC(=O)c1nc(N2C(=O)CC(Cc3ccccc3)C2=O)sc1C (configuration not stated)	x	16.1	6.9	-9.3	i
CC(C)C(NC(=O)c1ccc(F)cc1)C(=O)NCC1CCCO1 (configuration not stated)	x	-5.3	x	x	i
Cc1ccc(NC(=O)CN2C(=O)/C(=C3\SC(=S)N(C4CCS(=O)(=O)C4)C3=O)c3ccccc32)cc1 (configuration not stated)	x	66.9*	-0.3	17.5	i
CC(CC(=O)Nc1ncc([N+](=O)[O-])s1)c1ccccc1 (configuration not stated)	-4.35*	-3.0	-6.0	3.4	i
CC(C)c1ccc(C2NC(=O)CCC2[N+](=O)[O-])cc1 (configuration not stated)	-0.0545	-0.3	10.1*	-4.3	i
CCc1nn2c(N)c(/C=C3\C=Nc4ccccc43)c(=O)nc2s1	x	-22.4	2.5	31.1*	i
O=C(C1CCCN(S(=O)(=O)c2cccc3nsnc23)C1)N1CC=C(c2ccccc2)CC1 (configuration not stated)	-4.34*	-26.0	1.2	3.9	i
CCOCCCNC(=S)NCCNc1nc2c(C)cccc2cc1C#N	x	-237.2	0.6	30.5*	i
Cc1cc(C)cc(NC(=O)N2CCCN(Cc3c(F)cccc3Cl)CC2)c1	x	23.4	x	x	i
Cn1c(N)c(C(=O)COC(=O)C2CCCC2)c(=O)n(C)c1=O	0.0568	16.7	-4.7	3.5	i
Cc1nn(C)c(C(=O)Sc2ccccc2)c1[N+](=O)[O-]	-1.94	-21.4	x	x	i
O=C(Nc1sc2c(c1C(=O)NCC1CCCO1)CCCC2)c1cccs1 (configuration not stated)	x	22.3	-4.6	-3.6	i
C=CCNC(=O)/C(C#N)=C/c1cc(Br)ccc1OC	-0.755	-20.5	-0.3	-1.8	i
Cn1c(Cc2ccccc2)nnc1SCC(=O)NCCc1ccccc1	0.343	-1.3	2.6	1.0	i
O=C(O)c1ccc(N2C(=O)/C(=C/c3ccc(-c4ccc([N+](=O)[O-])cc4)o3)C=C2c2ccccc2)cc1	-0.0402	37.0	2.2	105.8*	i
O=[N+]([O-])c1cccc(/C=N/NC2CCS(=O)(=O)C2)c1 (configuration not stated)	x	-9.5	x	x	i
CCN(CC)CCNC(=O)C(=O)NCC1OCCN1C(=O)c1ccc2c(c1)OCO2 (configuration not stated)	x	-0.1	19.1*	4.7	i
CCN(CC)C(=O)CC(c1ccc(F)cc1)c1ccc(OC(C)C)cc1 (configuration not stated)	x	8.4	1.0	1.9	i
Oc1[nH]c2ccccc2c1N=Nc1ccc(F)cc1	x	-9.7	5.6	0.6	i
Cn1cc([N+](=O)[O-])c(C(=O)Nc2ccc(C3CCCCC3)cc2)n1	-0.406	-5.7	11.2*	-37.5	i
